# Where “and” joins values, the source holds several entries; their conditions need not be identical. Equal values may be shown once. Records with an inconclusive call do not appear. A call without a number means that no potency is given here. Some compounds were tested as several samples or in several runs, with calls that do not always agree. Calls of active or inactive are those of the source. Calls come from the whole dose curve; as a rule, active = well fitted curve in the direction sought with a large enough effect; inconclusive = small, poorly fitted or top-dose-only effect, or another doubt; inactive = no such curve, though single readings can be large; an effect the other way counts as inactive or inconclusive.
# Legend:
# [1] = Primary qHTS for small molecule stabilizers of the endoplasmic reticulum resident proteome: Secreted ER Calcium Modulated Protein (SERCaMP) assay (AID 1508630)
# How it was run: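 GLuc-SERCaMP-expressing SH-SY5Y cells, pretreated 16 h with compound, are challenged with thapsigargin to empty ER calcium stores; after 4 h, coelenterazine is added directly to the medium and luminescence is imaged.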
# [2] = target: Calcium and integrin-binding protein 1 (Homo sapiens) (UniProt Q99828); experiment: Primary qHTS for Identification of Calcium Integrin Binding Protein 1 (CIB1) Competitor (AID 1508620);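 note: GST tagged CIB1 binding a fluorescein labelled alphaIIb integrin peptide tracer; top concentration of the series differs between compounds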
# How it was run: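 Fluorescence polarization competition: GST-tagged CIB1 (1 uM final) preincubated with compound 15 min at room temperature, then FITC-labelled alphaIIb peptide (100 nM final) added. After 15 min at room temperature, polarization read at Ex 480/Em 540.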
# [3] = Primary qHTS for inhibitors of nuclear receptor binding SET domain protein 2 (NSD2) in an isogenic RCH-ACV NSD2 p.E1099K mutant (9B) (AID 1645876); note: nearly all actives have a fitted effect of over 70% in size; note: potency is the fitted concentration of half-maximal effect
# [4] = Primary qHTS for inhibitors of nuclear receptor binding SET domain protein 2 (NSD2) in an RCH-ACV wild type WT cells (2C) (AID 1645877); note: nearly all actives have a fitted effect of over 70% in size; note: potency is the fitted concentration of half-maximal effect
# [5] = Counterscreen qHTS for small molecule stabilizers of the endoplasmic reticulum resident proteome: GLuc-NoTag assay (AID 1508627);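 note: SH-SY5Y cells given compound then 100 nM thapsigargin to empty ER calcium; series mostly up to about 76 µM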
# How it was run: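 SH-SY5Y cells stably expressing constitutively secreted GLuc without SERCaMP tag, exposed to compound for 19 hr, then to 100 nM thapsigargin for 4 hr at 37C. Medium luciferase was read by coelenterazine luminescence without lysis.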
# [6] = Confirmatory qHTS for small molecule stabilizers of the endoplasmic reticulum resident proteome: Secreted ER Calcium Modulated Protein (SERCaMP) assay (AID 1508628);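 note: SH-SY5Y cells given compound 16 h then thapsigargin 100 nM for 4 h; series mostly up to about 76 µM; nearly all actives have a fitted effect of over 40% in size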
# How it was run: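 We seeded SH-SY5Y-GLuc-SERCaMP cells, added compounds (three concentrations in the primary run, eleven up to 76.6 uM in confirmation), incubated 16 h, depleted ER calcium with thapsigargin, and read luciferase 4 h later.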
# [7] = Cell Viability qHTS for small molecule stabilizers of the endoplasmic reticulum resident proteome (AID 1508629); conditions: cell viability counter-screen, 100 nM thapsigargin for final 4 h;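 note: human SH-SY5Y neuroblastoma cells carrying the GLuc-SERCaMP reporter; compound exposure about 46 h in total before the viability read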
# Calcium and integrin-binding protein 1 (Homo sapiens), sequence (Q99828 whole entry, looked up): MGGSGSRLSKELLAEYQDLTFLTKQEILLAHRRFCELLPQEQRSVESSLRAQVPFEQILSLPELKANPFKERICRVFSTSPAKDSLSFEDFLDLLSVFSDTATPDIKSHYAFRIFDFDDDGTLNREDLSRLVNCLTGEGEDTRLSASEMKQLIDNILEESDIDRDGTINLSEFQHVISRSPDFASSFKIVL
smiles,measurement,setting,value
COc1cc2c(cc1OC)[C@@H]1Cc3ccc(OC)c(OC)c3CN1CC2,Potency,[1],inactive
CNC1[C@H](O)C(O[C@@H]2C(O)C(O[C@H]3O[C@H]([C@@H](C)NC)CC[C@H]3N)[C@@H](N)C[C@H]2N)OC[C@]1(C)O (some centres not stated),Potency,[1],inactive
NC[C@H]1O[C@H](O[C@@H]2[C@@H](O)[C@@H](O[C@H]3O[C@H](CO)[C@@H](O)[C@H](N)[C@@H]3O)[C@H](N)C[C@@H]2N)[C@H](O)[C@@H](O)[C@H]1O,Potency,[2],inactive
same,Potency,[3],inactive
same,Potency,[4],inactive
COc1ccc(-c2nc3ccc(C4=NNC(=O)CC4C)cc3[nH]2)cc1 (configuration not stated),Potency,[2],inactive
same,Potency,[3],9.44 µM (active) and 14.8 µM (active)
same,Potency,[4],5.96 µM (active) and 11.8 µM (active)
CC(C)=CCCC(C)=CCCC(C)=CCCC(C)=CCCC(C)=CCCC(C)=CCCC(C)=CCCC(C)=CCCC(C)=CCO,Potency,[5],inactive
same,Potency,[6],inactive
same,max response,[7],2.98% (inactive)
O=C(O)CCNc1cc(N2CCc3ccccc3CC2)nc(-c2ccccn2)n1,Potency,[2],inactive
same,Potency,[3],inactive
same,Potency,[4],inactive
Cc1cc(NC(=O)Nc2ccc(N(C)C)cc2)c2cc(F)cc(F)c2n1,Potency,[2],inactive
same,Potency,[3],inactive
CN1CC(=O)NC1=NC(=O)Nc1cccc(Cl)c1,Potency,[2],inactive
same,Potency,[3],inactive
same,Potency,[4],inactive
COc1ccc2c(c1)c(C1=C(c3c[nH]c4ccccc34)C(=O)NC1=O)cn2CCCN(C)C,Potency,[2],inactive
same,Potency,[3],7.42 µM (active)
Cc1ccc2c(=O)c3cccc(CC(=O)O)c3oc2c1C,Potency,[2],inactive
same,Potency,[3],inactive
same,Potency,[4],inactive
Cc1c(C(=O)Nc2ccc(N3C[C@@H](C)O[C@@H](C)C3)nc2)cccc1-c1ccc(OC(F)(F)F)cc1,Potency,[2],inactive
same,Potency,[3],inactive
same,Potency,[4],inactive
Cc1cccc(-c2[nH]c(C(C)(C)C)nc2-c2ccc3c(c2)OCO3)n1,Potency,[2],inactive
same,Potency,[3],4.61 µM (active) and 4.17 µM (active)
same,Potency,[4],4.11 µM (active) and 4.17 µM (active)
CC(C)Oc1cc(Nc2nc(N[C@@H](C)c3ccc(F)cn3)ncc2Cl)[nH]n1,Potency,[2],inactive
same,Potency,[3],7.42 µM (active) and 8.2 µM (active)
same,Potency,[4],9.34 µM (active) and 6.51 µM (active)
COc1cc(F)c(C(C)C)cc1-c1ccc(C(F)(F)F)cc1CN1C(=O)O[C@H](c2cc(C(F)(F)F)cc(C(F)(F)F)c2)[C@@H]1C,Potency,[2],inactive
same,Potency,[4],inactive
COc1cc([C@H]2Oc3cc([C@H]4Oc5cc(O)cc(O)c5C(=O)[C@H]4O)ccc3O[C@H]2CO)ccc1O,Potency,[1],inactive
O=C(O)Cc1cccc(OCCCN(Cc2cccc(C(F)(F)F)c2Cl)CC(c2ccccc2)c2ccccc2)c1,Potency,[2],inactive
same,Potency,[3],inactive
same,Potency,[4],inactive
CN(C)CC[C@H](CSc1ccccc1)Nc1ccc(S(=O)(=O)NC(=O)c2ccc(N3CCN(Cc4ccccc4-c4ccc(Cl)cc4)CC3)cc2)cc1[N+](=O)[O-],Potency,[2],inactive
same,Potency,[3],4.17 µM (active)
same,Potency,[4],2.63 µM (active)
O=C(NCCCCN1CCOCC1)c1cc2ccccc2o1,Potency,[2],inactive
same,Potency,[3],inactive
same,Potency,[4],inactive
COc1ccc2c(c1)CC[C@H]1[C@@H]2CC[C@]2(C)[C@@H](NCCCCCCN3C(=O)C=CC3=O)CC[C@H]12,Potency,[1],inactive
N#Cc1c(N(CC(=O)O)CC(=O)O)sc(C(=O)O)c1CC(=O)O,Potency,[2],inactive
same,Potency,[3],inactive
same,Potency,[4],inactive
O=C(O)C1=NC(C(=O)O)CC(C=CN2c3cc(O)c(OC4OC(CO)C(O)C(O)C4O)cc3CC2C(=O)O)=C1 (configuration not stated),Potency,[1],inactive
COc1cccc(OC)c1-c1cc(C(=O)NC2(C(=O)O)C3CC4CC(C3)CC2C4)nn1-c1ccnc2cc(Cl)ccc12 (configuration not stated),Potency,[2],inactive
same,Potency,[4],inactive
CC(C)(C)c1[nH]cnc1C=c1[nH]c(=O)c(=Cc2ccccc2)[nH]c1=O,Potency,[1],inactive
O=S(=O)(NCCNCC=Cc1ccc(Br)cc1)c1cccc2cnccc12,Potency,[1],inactive
COc1cc2c(cc1Cc1cccc(Cl)c1F)c(=O)c(C(=O)O)cn2[C@H](CO)C(C)C,Potency,[2],inactive
same,Potency,[3],7.42 µM (active)
same,Potency,[4],5.25 µM (active)
Cc1ccc(S(=O)(=O)Nc2nc3ccccc3nc2Nc2ccc3nsnc3c2)cc1,Potency,[2],inactive
same,Potency,[3],inactive
same,Potency,[4],14.6 µM (active) and inactive
O=C(Nc1cccc(Cl)c1)Nc1ncc(CCNc2ncnc3ccsc23)s1,Potency,[2],inactive
same,Potency,[3],1.86 µM (active)
same,Potency,[4],0.0295 µM (active)
CCCCC(F)(F)[C@@]1(O)CC[C@H]2[C@H](CC(=O)[C@@H]2CCCCCCC(=O)O)O1,Potency,[2],inactive
same,Potency,[4],inactive
CCCCC(C)(C)[C@H](O)C=C[C@H]1[C@H](O)CC(=O)[C@H]1CC=CCCCC(=O)O,Potency,[2],inactive
same,Potency,[3],inactive
Cc1c(-c2cccc3c(CCCOc4cccc5ccccc45)c(C(=O)O)n(Cc4cccnc4)c23)c(COc2ccc(N3CCN([S+](=O)([O-])N(C)C)CC3)cc2)nn1C,Potency,[1],inactive
CCC(=C(CC)c1ccc(O)cc1)c1ccc(O)cc1,Potency,[1],inactive
COc1ccc(Cn2ccc3ccc(C(=O)NO)cc32)cc1,Potency,[2],inactive
same,Potency,[3],9.16 µM (active) and 13.2 µM (active)
same,Potency,[4],16.3 µM (active) and 8.33 µM (active)

# Source: PubChem BioAssay (NCATS)
